Assay outcomes (PubChem)
RORg inh: qHTS for inhibitors of ROR gamma transcriptional activity. Nuclear receptor ROR-gamma (Mus musculus), P51450. Drosophila S2 Gal4-RORgamma UAS-luciferase reporter, 20 h. Potency, µM (series often up to 53.6 µM), without a hit: top-dose activity change, negative = inhibition, actives largely listed as inhibitors. 310,000 compounds, 5.4% hits; further: potency means the concentration at half of the fitted maximal effect; nearly all actives have a fitted effect of over 60% in size
Target sequence (P51450 whole entry, looked up, the tested form may be a part): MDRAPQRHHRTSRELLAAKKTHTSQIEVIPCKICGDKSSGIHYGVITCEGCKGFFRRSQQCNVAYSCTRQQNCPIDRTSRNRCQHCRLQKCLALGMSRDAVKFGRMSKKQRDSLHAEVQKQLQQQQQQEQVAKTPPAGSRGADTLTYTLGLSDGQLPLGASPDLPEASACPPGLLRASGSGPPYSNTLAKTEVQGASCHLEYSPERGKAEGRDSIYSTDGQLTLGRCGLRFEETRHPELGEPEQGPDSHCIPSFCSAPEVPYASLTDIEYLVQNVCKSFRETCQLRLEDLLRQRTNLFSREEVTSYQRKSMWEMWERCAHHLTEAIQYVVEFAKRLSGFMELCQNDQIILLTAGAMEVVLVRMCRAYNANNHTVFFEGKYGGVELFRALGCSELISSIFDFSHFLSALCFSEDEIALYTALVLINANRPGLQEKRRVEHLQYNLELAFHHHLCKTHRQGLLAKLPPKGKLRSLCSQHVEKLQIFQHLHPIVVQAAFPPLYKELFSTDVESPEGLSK
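Luciferase reporter read in Schneider cells carrying Gal4-RORγ (mouse) and UAS-Photinus luciferase; cells given compound 1 h before 700 uM copper sulfate induction, then incubated 20 h at ambient temperature.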
TDP1 cell CPT: qHTS for Inhibitors of human tyrosyl-DNA phosphodiesterase 1 (TDP1): qHTS in cells in presence of CPT; chicken DT40 Tdp1-/-;hTDP1 cells + 20 nM CPT, ATP luminescence, 48 h; Potency, µM (series often up to 46.2 µM), inactives show at the highest dose activity change, negative = growth inhibition, usual class: inhibitors; 420,000 compounds, 12% hits; AID 686979, 2013; further: potency means the concentration at half of the fitted maximal effect; nearly all actives have a fitted effect of over 55% in size
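Chicken DT40 Tdp1-/- cells complemented with human TDP1, 400 cells/well, exposed to compounds plus 20 nM camptothecin for at least 48 h at 37 C; viability read as ATP content by CellTiter-Glo luminescence.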
LDHA block: qHTS assay for inhibitors of human lactate dehydrogenase. L-lactate dehydrogenase A chain (Homo sapiens), P00338. purified LDHA, NADH/diaphorase-resazurin fluorescence; active compounds read low. activity change, % (values are at about 110 or 230 µM). 480,000 compounds, 0.15% hits; in the data active means activity change below about -30%; inconclusive means mostly about -25% to -30%;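 further: plate controls were DMSO wells for no effect and wells without enzyme for full effect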
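Human LDH5 (2 nM) was incubated with 0.06 mM NADH and 0.2 mM pyruvate for 5 min at room temperature in Tris pH 7.4. Remaining NADH was coupled through diaphorase/resazurin, and resorufin fluorescence was read at 0 and 20 min.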
Gal4-VP16 FLuc: VP16 counterscreen qHTS for inhibitors of ROR gamma transcriptional activity; 310,000 compounds, 3.5% hits; Potency, µM (titrated, usually from 53.6 µM), for the others: top-dose activity, negative = inhibition, most hits filed as inhibitors; Drosophila S2 Gal4-VP16 UAS-luciferase, luminescence, 20 h;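 further: Gal4-VP16 expression switched on by copper sulfate through the metallothionein promoter; potency means the concentration at half of the fitted maximal effect; nearly all actives have a fitted effect of over 50% in size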
DT40 TDP1 no CPT: qHTS for Inhibitors of human tyrosyl-DNA phosphodiesterase 1 (TDP1): qHTS in cells in absence of CPT. DT40 Tdp1-/- hTDP1 cells, no CPT, ATP luminescence, 48 h. Potency, µM (doses to about 46.2 µM), without a hit: at the top dose activity change, negative = growth inhibition, hits mostly inhibitors. 420,000 compounds, 15% hits; further: potency means the concentration at half of the fitted maximal effect; nearly all actives have a fitted effect of over 55% in size
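Camptothecin absent (DMSO only). Human TDP1-complemented DT40 knockout cells, 400 cells/well, 37 °C for minimum 48 hr; ATP measured via CellTiter-Glo, 30 min dark incubation, luminescence.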
IL-1B inflam inh: qHTS for Inhibitors of Inflammasome Signaling: IL-1-beta AlphaLISA Primary Screen; activity change, % at 57.5 µM; THP-1 LPS/ATP IL-1B secretion, AlphaLISA, 16 h; active compounds read low; 360,000 compounds, 4.7% hits; in the data active means activity change below about -50%; inconclusive means mostly about -30% to -49%
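Secreted IL-1B measured by AlphaLISA bead assay after 16 h compound exposure of THP-1 cells; compounds (final up to 57.5 uM) added 1 h before LPS (250 ng/mL) and ATP (1.25 mM) stimulation; lower signal means less secretion.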
* hit, by the source's call; ? = inconclusive; · = no result shown; [ ] = dose if it differs, or a comment. Rows were chosen to be rich in hits. Some 18% of all compounds tested hit in one or more screens of this group. Unless noted, the call rests on the fitted dose curve; in most records, active means well fitted curve in the direction sought with a large enough effect; inconclusive means small, poorly fitted or top-dose-only effect, or another doubt; inactive means no such curve, though single readings can be large; an effect the other way counts as inactive or inconclusive. Unless noted, on the % scale 0 is the no-effect control and ±100 the full control effect.

SMILES	RORg inh	TDP1 cell CPT	LDHA block	Gal4-VP16 FLuc	DT40 TDP1 no CPT	IL-1B inflam inh
COc1cc(/C=C/c2ccc3cccc(OC)c3n2)ccc1OC(C)=O	·	·	7	·	·	·
Cc1cc(Oc2ccc(Cl)cc2Cl)nc(C#N)n1	·	11µM*	7	·	18µM*	·
Cc1nn(-c2ccc(N3CCOCC3)nn2)c(C)c1CCC(=O)Nc1ccc(F)cc1	10%	-4%	-5	4%	16µM*	-10
CC(Oc1ccc2oc3ccccc3c2c1)C(=O)NC12CC3CC(CC(C3)C1)C2 (stereo not drawn)	?	16µM*	-4	?	29µM*	-10
COc1cccc(C(=O)Nc2ccc(NC(=O)Cc3ccccc3)cc2)c1	-19%	2%	-8	-17%	?	2
COc1ccc(CN(Cc2nc3ccccc3c(=O)[nH]2)C(=O)c2ccco2)cc1	?	1%	3	-2%	-5%	23
COc1c(O[C@@H]2O[C@H](CO)[C@@H](O)[C@H](O)[C@H]2O)cc2c(c1OC)-c1ccc(SC)c(=O)cc1[C@@H](NC(C)=O)CC2	·	12%[21.1 µM]	·	·	-1%[21.1 µM]	·
Cc1onc(-c2ccccc2Cl)c1C(=O)NCC1CCCO1 (stereo not drawn)	3%	-17%	-11	-3%	-2%	0
CCn1c2ccccc2c2cc(NC(=O)COc3ccccc3OC)ccc21	?	5.2µM*	-5	-26%	3.7µM*	27
CSc1nc2c([nH]1)c(=S)n(C)c(=O)n2C	·	5.8µM*	5	·	5.2µM*	-20
COc1ccc(N2CCN(c3cc(C(=O)Nc4cc(OC)c(OC)c(OC)c4)ncn3)CC2)cc1OC	·	15µM*	11	·	18µM*	34
CCNC(=O)CON=C1c2ccccc2-c2ccccc21	1%	?	-2	2%	?	-8
COc1ccc(-c2csc(NC(=O)Cn3cnc4c3c(=O)n(C)c(=O)n4C)n2)c2ccccc12	·	·	-1	·	·	·
CCC1CN(C(=O)Nc2ccccc2C(F)(F)F)c2ccccc2O1 (stereo not drawn)	·	6%	-2	·	2%	·
COc1ccccc1N1CCN(C(=O)NCc2ccc(Cl)cc2)CC1	9%	-8%	-2	-1%	?	-22
N#CC1=C(N)C(C#N)(C#N)C(c2cccnc2)C2CN(C(=O)OCc3ccccc3)CC=C12 (stereo not drawn)	?	16µM*	-3	-12%	?	-21
O=C(Cn1ccc2cc(Cl)ccc21)Nc1ccc2c(c1)OCCO2	·	·	5	·	·	·
CCc1cccc(NC(=O)CSc2nc3ccccc3nc2N2CCCCC2)c1	·	12µM*	9	·	16µM*	·
CCc1sc(C(=O)NCC(C)C)cc1C	·	·	0	·	·	·
Cc1ccc(SC[C@H](c2ccccc2)N2CCN(CC(C)C)CCC2=O)cc1	18%	16µM*	0	-3%	12µM*	-6
Cc1ccccc1NC(=S)N(Cc1cccs1)C1CCCCC1	13µM*	-29%	-5	4%	9.2µM*	-3
O=C1CSC(=S)N1/N=C/c1cccnc1	-44%	15µM*	4	-27%	?	-4
NC(=S)Nc1cccc2cn[nH]c12	-2%	-3%	-7	-17%	3%	21
CC(C)(C)C(=O)Nc1ccc2nc(SCC(=O)N3CCCC3)sc2c1	·	-85%	1	·	21µM*	·
Cc1cc(=O)[nH]c(NN=C2CCCCC2C)n1 (stereo not drawn)	·	?	3	·	18µM*	-1
SMILES	RORg inh	TDP1 cell CPT	LDHA block	Gal4-VP16 FLuc	DT40 TDP1 no CPT	IL-1B inflam inh
Cc1ccc(OCc2cc(C(=O)N3CCN(C4CCCCC4)CC3)no2)cc1C	?	16µM*	-20	-7%	?	8
Cc1cc(C)n2c(NCc3ccccc3)c(CCc3ccccc3)nc2n1	·	?	5	·	?	41
CCC1CCCCN1C(=O)CSc1nc(-c2ccc(OC)c(OC)c2)cc(C(F)(F)F)n1 (stereo not drawn)	·	?	1	·	23µM*	·
COc1ccc(-n2cnc3cc(NS(=O)(=O)c4ccccc4)ccc32)cc1	6%	?	-5	-9%	21µM*	-11
Fc1ccccc1-c1nc(N2CCCC2)c2ccccc2n1	·	·	1	·	·	·
CCc1sc(C(=O)Nc2ccc(OC)c(S(=O)(=O)N3CCOCC3)c2)cc1C	·	?	-1	·	?	-25
COc1ccc(-c2c(C)c3cc(OS(=O)(=O)c4ccccc4)ccc3oc2=O)cc1	·	·	-1	·	·	·
O=C(CC(C(=O)O)c1cccc(Cl)c1)c1ccccc1 (stereo not drawn)	13%	-25%	-1	1%	9%	0
CCOC(=O)/C=C/C(=O)Nc1cc(S(=O)(=O)Nc2ccc(OC)cc2)ccc1N1CCOCC1	·	5.8µM*	-3	·	5.2µM*	-107*
Cc1sc2ncnc(N3CCN(c4ncccn4)CC3)c2c1C	-23%	23µM*	-12	-2%	?	?
O=C(NNC(=S)NCc1ccccc1)c1ccccc1OC(F)F	-42%	0%	2	?	-15%	0
Cc1cc(N/N=C/c2c[nH]c3ccccc23)c2ccccc2n1	0%	4%	-15	-10%	-19%	12
CCOC(=O)c1c(NC(=O)c2ccc(S(=O)(=O)N3CCCC(C)C3)cc2)sc2c1CC(C)(C)NC2(C)C (stereo not drawn)	·	16µM*	-4	·	21µM*	·
NC(=O)CC(NC(=O)Cc1cccc2ccccc12)c1ccc(NCCc2ccc(F)cc2)c([N+](=O)[O-])c1 (stereo not drawn)	-21%	?	-6	-7%	?	7
Cc1ccc(NC(=O)C(Cc2ccccc2)n2cnnn2)cc1F (stereo not drawn)	·	·	3	·	·	·
COP(=O)(OC)c1nc(-c2ccco2)oc1NCc1ccccc1Cl	·	·	7	·	·	·
